Screening data as filed in PubChem BioAssay.
Luciferase inh – inhibitors of firefly luciferase. AID 411. P08659. 2.2% of 72,000 active. purified firefly luciferase, luminescence, 8 min. Potency, µM (highest dose often 57.1 µM), without a hit: at the top dose activity change, negative = inhibition, most hits filed as inhibitors; note: nearly all actives have a fitted effect of over 40% in size
Target sequence (P08659 whole entry, looked up): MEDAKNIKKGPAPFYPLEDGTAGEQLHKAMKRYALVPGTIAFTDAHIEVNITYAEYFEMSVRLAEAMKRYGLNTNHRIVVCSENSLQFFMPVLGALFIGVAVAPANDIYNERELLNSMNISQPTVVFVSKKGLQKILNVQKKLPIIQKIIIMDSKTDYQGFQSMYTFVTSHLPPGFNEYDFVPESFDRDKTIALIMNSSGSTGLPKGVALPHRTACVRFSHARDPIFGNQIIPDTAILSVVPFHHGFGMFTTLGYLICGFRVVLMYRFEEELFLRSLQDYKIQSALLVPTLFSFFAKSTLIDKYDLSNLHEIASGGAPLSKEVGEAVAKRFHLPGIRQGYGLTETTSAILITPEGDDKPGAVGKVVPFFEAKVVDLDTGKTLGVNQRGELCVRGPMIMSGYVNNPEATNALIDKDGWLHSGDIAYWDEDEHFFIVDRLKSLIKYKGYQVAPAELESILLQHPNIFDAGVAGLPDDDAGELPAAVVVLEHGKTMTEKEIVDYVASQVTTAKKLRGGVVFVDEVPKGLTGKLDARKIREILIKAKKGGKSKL
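Substrate buffer containing 10 uM ATP (pH 7.2 imidazole, Mg2+, KCl, detergent, BSA) is dispensed, compound pinned in, then luciferase/luciferin detector mix added. After 8 min at ambient temperature, light output is measured.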
ERK AVP block – blocks ERK signaling stimulated by vasopressin; HEK293-V1b, vasopressin-stimulated pERK AlphaScreen; Potency, µM (series often up to 57.5 µM), inactives show at the highest dose activity, negative = inhibition, hits mostly inhibitors; 0.99% of 72,000 active; AID 995; note: nearly all actives have a fitted effect of over 55% in size
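HEK293 cells stably expressing V1b receptor, seeded overnight in 1% FBS, were treated with compounds for 30 min at 37C, then stimulated 5 min with 25 nM vasopressin; phospho-ERK read by AlphaScreen SureFire after lysis.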
ALOX15 inhib – inhibitors of human 15-lipoxygenase (ALOX15). 1.4% of 74,000 active. AID 887. purified 15hLO-1, xylenol orange hydroperoxide absorbance. Potency, µM (top dose mostly 57.1 µM), for the others: top-dose activity change, negative = inhibition, hits mostly inhibitors; note: nearly all actives have a fitted effect of over 55% in size
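Purified human 15hLO-1 (40 nM) in 25 mM Hepes pH 7.5, 0.01% Triton X-100, preincubated 15 min RT with compound, then 50 uM arachidonic acid for 6 min. Hydroperoxide read by ferrous/xylenol orange, 30 min; 573/405 nm absorbance ratio gave progress.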
HADH2 inhib – inhibitors of human HADH2 dehydrogenase; Q99714; recombinant HADH2, NADH fluorescence, beta-hydroxybutyryl-CoA; Potency, µM (top dose mostly 57.1 µM), without a hit: at the top dose activity change, negative = inhibition, actives largely listed as inhibitors; 3.4% of 73,000 active; note: nearly all actives have a fitted effect of over 60% in size
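Buffer 100 mM Tris-HCl pH 9.0/0.01% Tween-20; HADH2 20 nM; NAD+ 1 mM; beta-hydroxybutyryl-CoA 90 uM (all final). 15 min cpd preincubation, RT.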
Bst PK mod – alters activity of Bacillus stearothermophilus pyruvate kinase; purified pyruvate kinase, luminescence ATP production; ribose 5-phosphate activator present at AC10; Potency, µM; 1.2% of 51,000 active; AID 361; in the data active = potency below about 11 µM; inconclusive = mostly about 12 µM to 25 µM;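 the screen sought inhibitors and activators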;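 note: scaled between full activation by ribose 5 phosphate and full inhibition by luteolin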
HSD17B inh – HSD17B dehydrogenase inhibition | Q99714 | recombinant HSD17B10, NADH fluorescence kinetic | Potency, µM (highest dose often 57.1 µM), for inactives: at the highest dose activity change, negative = inhibition, actives largely listed as inhibitors | 7.6% of 75,000 active | AID 893;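 note: the protocol describes HADH2 (HSD17B10) and not the HSD17B4 of the title; nearly all actives have a fitted effect of over 70% in size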
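Activity followed as NADH fluorescence increase (ex 360, em 450 nm) every 30 seconds for 4 min, using final 90 uM beta-hydroxybutyryl CoA and 1 mM NAD+. Recombinant His-tagged enzyme, 20 nM, pH 9.0 Tris buffer, 15 min compound preincubation.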
Active calls of the source: *; i = inactive; ? = inconclusive; . = no result shown; ! = not active in a repeat; [ ] = another dose, or the depositor's remark. Shown are actives, neighbours in structure and some others; about 11% of the full set was active somewhere. Unless noted, calls come from the whole dose curve; as a rule, active = well fitted curve in the direction sought with a large enough effect; inconclusive = small, poorly fitted or top-dose-only effect, or another doubt; inactive = no such curve, though single readings can be large; an effect the other way counts as inactive or inconclusive. Unless noted, % is set by controls: 0 for no effect and ±100 for the full control effect; potency is the fitted concentration of half-maximal effect.

SMILES	Luciferase inh	ERK AVP block	ALOX15 inhib	HADH2 inhib	Bst PK mod	HSD17B inh
COC(=O)c1ccc(NC(=O)c2cnc3scc(C)n3c2=O)cc1	0%	.	4%	-4%	.	-4%
NS(=O)(=O)c1ccc(N=Nc2cc3ccccc3c(C(=O)O)c2O)cc1	0%[11.4 µM]	-26%[11.5 µM]	-10%[11.4 µM]	8%[11.4 µM]	.	-25%[11.4 µM]
O=C(Nc1cccc(-c2cn3cccnc3n2)c1)c1ccc(Br)o1	-4%	-8%	5%	i	>57	3.2µM*
Cc1ccc(NC(=O)N2CCC(C(=O)NCc3ccccc3)CC2)cc1	0%	27%	5%	27%	>57	9%
Cn1nnnc1SCC(=O)Nc1ccccc1N1CCOCC1	-40%	5%	-1%	-8%	>57	10%
O=C(Nc1ccc2nc(-c3cccs3)c(-c3cccs3)nc2c1)N1CCOCC1	2%	-25%	-17%	-12%	.	32µM*
O=C(COC(=O)c1ccc(S(=O)(=O)N2CCOCC2)cc1)Nc1nc(-c2ccccc2)cs1	4%	-19%	-3%	24%	>57	1%
CC(c1ccccc1)n1cc(C(=O)NCCCn2ccnc2)nn1 (stereo not given)	2%	-17%	15%	-5%	>57	8%
Cc1ccc(C2C(C#N)=C(N)SC(N)=C2C#N)cc1	-2%	-1%	?	20µM*	>57	25µM*
COc1ccccc1-c1coc2c(CN3CCN(CCO)CC3)c(O)ccc2c1=O	3%	-9%	7%	25µM*	>57	25µM*
COC1=CC(=O)C(C(=O)c2ccccc2)=CC1=O	.	-13%	?	.	.	13µM*
Oc1[nH]c2ccccc2c1C=Nc1ccc2c(c1)OCO2	.	.	-27%	-4%	.	-8%
COc1ccc(CC(=O)N(Cc2cc3cc(OC)ccc3[nH]c2=O)C(C)C)cc1	2%	-23%	-3%	-14%	>57	32µM*
O=c1[nH]c2cc(Cl)c(Cl)cc2[nH]c1=O	-13%	11%	0%	-26%	.	25µM*!
O=C(c1csnn1)N1CCC[C@@]2(CCN(Cc3cc(C(F)(F)F)cc(C(F)(F)F)c3)C2)C1	1%[11.4 µM]	-6%	-8%	-4%	.	-14%
CCC(=O)Nc1ccc2c(c1)nc1n2CCSC1	-7%	-5%	-19%	?	>57	-4%
CCOC(=O)OCC	.	25%	0%	-14%	.	-4%
CN(Cc1cnc2nc(N)nc(N)c2n1)c1ccc(C(=O)N[C@H](CCC(=O)O)C(=O)O)cc1	1%[25.5 µM]	4%[25.7 µM]	8%[25.6 µM]	?	.	-3%[25.6 µM]
COc1ccc(CCC(=O)c2c(O)cc(O[C@@H]3O[C@H](CO)[C@@H](O)[C@H](O)[C@H]3O[C@@H]3O[C@@H](C)[C@H](O)[C@@H](O)[C@H]3O)cc2O)cc1O	.	-27%	-3%	4%	.	2%
N#Cc1c(NC(=O)CSc2ncnc3c2cnn3-c2ccccc2Cl)sc2c1CCCC2	3%	0%	-4%	-23%	>57	-1%
CCN(CC)CCCCn1c(-c2ccccc2)nc2c(N(CCOC)CCOC)nc(C)nc21	.	-22%	1%	?	.	25µM*
CC(C)C[C@@H](CC(=O)N[C@@H](CCC(=O)O)CC(=O)O)NC(=O)[C@@H]1CNCC[C@H]1NC(=O)C[C@H](CCCN)NC(=O)C[C@H](Cc1ccccc1)NC(=O)[C@@H]1CNCC[C@H]1N	.	.	.	15%	.	.
Cc1cc(C)c(C#N)c(N2CCCC2)n1	0%	-21%	0%	25µM*	>57	25µM*
CN1CCN(CCCN2c3ccccc3Sc3ccc(C(F)(F)F)cc32)CC1	0%[25.5 µM]	25µM*!	?	?	i	-5%[11.4 µM]
CCN(CC)c1ccc(NC(=O)C(C)C)cc1	-1%	4%	-10%	-13%	>57	5%
SMILES	Luciferase inh	ERK AVP block	ALOX15 inhib	HADH2 inhib	Bst PK mod	HSD17B inh
c1cn(-c2ccnc(-c3ccc4c(c3)OCO4)n2)cn1	2%[2.29 µM]	20µM*	0%	0%	.	-1%
CC1=CC2=C(OC1N(C)C)c1cccc3cccc(c13)C2=O (stereo not given)	-7%	?	7.9µM*	4µM*	.	?
N#CCCn1c(=O)c(-c2ccc(F)cc2)nc2cnc(Oc3cccc(Cl)c3)nc21	1%[11.4 µM]	-11%	2%	-10%	.	25µM*
O=c1cnc2cnc(Nc3ccccc3)nc2n1C1CC1	1%[11.4 µM]	-15%	4%	-8%	.	-7%
N#Cc1c(NC(=O)c2ccncc2)sc2c1CCC2	20µM*	-9%	?	7.9µM*	.	?
CN(C)c1ccc(-c2cncnc2NCc2ccccc2)cc1	-1%[2.29 µM]	25µM*	8%	-11%	.	?
O=C(Nc1cccc2cccnc12)c1cccnc1	-1%	-7%	3%	7%	9.7*	4%
CS(=O)(=O)N1CCC2(CCCN(c3ccccn3)C2)CC1	-1%[11.4 µM]	10%	4%	-17%	.	25µM*
